This is an account of results in PubChem BioAssay.

For orientation: inhibition means the relative decrease from the control value, in per cent.

The source made the active and inactive calls.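 How the source made its calls, unless noted: active means inhibition of the reporter signal at or above 50%; inactive means inhibition below 50%.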

Experiment [1] in a line: inhibitors of TNFa-induced NFkB p65 translocation, primary screen, imaging, HUVEC, MLSMR starter and 10KST1 sets (AID 438;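 active means inhibition above 20% together with a positive visual image hit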;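 further: compound added about 3h40 before a 20 min TNFalpha stimulation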;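 on inhibition: signal is the nuclear over cytoplasmic p65 intensity ratio per well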). Particulars: HUVEC TNFa-induced p65 nuclear translocation; cell count: measured here: nuclei count (cytotoxicity indicator), at 2.08 µM; inhibition: at 2 µM, stronger effect = higher value, 0% TNFa-plus-vehicle, 100% no-TNFa wells.
Experiment [2] in a line: reduction of polyQ htt aggregates in cells – imaging, exon1htt(103Q)mCFP cells, high-content imaging, primary screen (AID 483;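 active means visual image review flags a hit and inhibition of aggregation exceeds 20%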;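 further: compound exposure lasted 3 days before fixation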;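 on nuclei count: percent of the per-plate median nuclei count of sample wells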). Particulars: exon1htt(103Q)mCFP cell line, aggregate imaging, at 2 µM; inhibition of aggregation: stronger effect = higher value; nuclei count: measured here: cell count, toxicity.
Experiment [3] can be described thus: endothelial E-selectin expression blockers – imaging, HUVEC, immunofluorescence, MLSMR starter and 10KST1 sets, primary screen (AID 487;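 active means visually confirmed hit in the image check and inhibition above 20%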;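 on inhibition: signal is fraction of cell area covered by stained E-selectin grains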;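 on nuclei count: 100% = median nuclei count of all wells on the same plate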). Particulars: HUVEC TNFalpha-induced E-selectin immunofluorescence imaging, at 2 µM; inhibition: stronger effect = higher value; nuclei count: measured here: cell number, toxicity.
The target of experiment [4] is Voltage-gated potassium channel subunit beta-2 (Rattus norvegicus) (UniProt P62483). As to the kind of experiment: inhibitors of rat Kvbeta2 reductase activity – biochemical, NADPH fluorescence, primary screen (AID 622;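 active means fluorescence slope higher than the sample average by over 3 SD, cut at about -0.22 in these data, passing the limit was not always enough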;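 further: slope of raw intensity against log time taken from 70 to 1610 s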). Particulars: recombinant KvBeta, 4-cyanobenzaldehyde reduction, at 10 µM, stronger effect = higher value.
Sequence of Voltage-gated potassium channel subunit beta-2 (Rattus norvegicus) (P62483 whole entry, looked up): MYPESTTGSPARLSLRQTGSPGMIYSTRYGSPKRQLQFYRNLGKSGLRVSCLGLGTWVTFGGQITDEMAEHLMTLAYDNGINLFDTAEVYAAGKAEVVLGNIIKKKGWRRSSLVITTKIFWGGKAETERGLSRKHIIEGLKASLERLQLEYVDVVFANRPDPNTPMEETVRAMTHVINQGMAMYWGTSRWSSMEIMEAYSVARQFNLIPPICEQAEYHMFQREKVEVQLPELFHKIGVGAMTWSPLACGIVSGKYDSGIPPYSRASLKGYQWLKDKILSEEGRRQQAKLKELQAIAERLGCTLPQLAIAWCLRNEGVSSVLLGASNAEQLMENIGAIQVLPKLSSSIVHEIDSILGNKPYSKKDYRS
For experiment [5] the target is unchanged. As to the kind of experiment: enhancers of rat Kvbeta2 NADPH turnover – biochemical, NADPH fluorescence, primary screen (AID 623;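 active means NADPH fluorescence slope more negative than the mean of all samples by about 3 SD, 99.7% confidence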;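 further: fluorescence intensity change per second fitted from 20 to 320 s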). The following applies: Recombinant KvBeta, NADPH fluorescence decrease slope, 10 min; at 10 µM; stronger effect = lower value.
Experiment [6] has as its target Alpha-2C adrenergic receptor (Homo sapiens) (UniProt P18825). As to the kind of experiment: compounds altering alpha2C-coupled GIRK flux – cell-based, HEK293 alpha2C/GIRK1/2, thallium flux, primary screen (AID 624;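 active means fluorescence slope after compound addition differing from the mean of all screened samples at 99.7% confidence, in either direction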;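 further: slope of fluorescence ratio to pre-addition baseline per second over 15 to 24 s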). Particulars: thallium flux BTC fluorescence, at 10 µM, actives lie on both sides.
A short description of experiment [7]: blockers of RIG-like receptor reporter activation – cell-based, Sendai virus stimulus, luciferase, 10K MLSCN set, TLR/RLR signaling modifier project, primary screen (AID 602276;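 active means inhibition at or above 50% at 10 µM; inactive means inhibition below 50%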;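 further: firefly luciferase from ISG56 promoter only with Renilla not read in this screen; 0% = Sendai virus plus DMSO and 100% = medium plus DMSO without virus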). The following applies: HEK293 RL24 IRF3 luciferase reporter, at 10 µM, stronger effect = higher value. (A reporter such as luciferase makes a cellular process visible.)
The nature of experiment [8]: TLR3 IRF3 reporter activation blockers – cell-based, poly I:C stimulus, luciferase, 10K MLSCN set, primary screen (AID 602277). The following applies: HEK293-TLR3 RL24 IRF3 luciferase reporter, at 10 µM, stronger effect = higher value.

Sequence of Alpha-2C adrenergic receptor (Homo sapiens) (P18825 whole entry, looked up): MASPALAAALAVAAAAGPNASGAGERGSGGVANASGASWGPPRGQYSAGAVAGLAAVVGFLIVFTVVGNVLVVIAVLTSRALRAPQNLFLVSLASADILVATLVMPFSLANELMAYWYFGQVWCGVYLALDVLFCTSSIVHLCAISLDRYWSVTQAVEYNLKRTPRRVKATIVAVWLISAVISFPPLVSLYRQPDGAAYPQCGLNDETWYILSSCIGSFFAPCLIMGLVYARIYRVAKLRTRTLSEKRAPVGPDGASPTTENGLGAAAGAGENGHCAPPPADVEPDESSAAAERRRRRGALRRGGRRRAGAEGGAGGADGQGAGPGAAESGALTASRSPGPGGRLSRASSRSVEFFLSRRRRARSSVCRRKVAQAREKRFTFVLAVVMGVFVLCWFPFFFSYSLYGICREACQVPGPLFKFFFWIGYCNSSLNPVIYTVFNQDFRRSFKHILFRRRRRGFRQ

As to `O=C(/C=C1\NC2(CCCC2)Cc2ccccc21)N1CCOCC1`, in experiment [1], the cell count is 637. The inhibition in experiment [1] was -1.6% (inactive); in experiment [3] it was -93.5% (inactive); in experiment [7], 14.1% (inactive); in experiment [8], 16.1% (inactive). Moreover, the inhibition of aggregation in experiment [2] was -19.3% (inactive). Moreover, the nuclei count in experiment [2] is 88.6%; in experiment [3], 134%. Besides, in experiment [4], the fluorescence slope is -0.534 (inactive). Moreover, the NADPH fluorescence slope in experiment [5] is -4.8e-05 (inactive). For the same molecule, the slope in experiment [6] was 0.00501 (inactive).

`O=C(C1CC1)N1CCc2cc(Br)cc(S(=O)(=O)N3CCOCC3)c21`: in experiment [1], the cell count amounted to 300. Also, the inhibition was 2.2% (inactive) in experiment [1], -22.9% (inactive) in experiment [3], 15.4% (inactive) in experiment [7] and 24.8% (inactive) in experiment [8]. Moreover, in experiment [2], the inhibition of aggregation was -4.4% (inactive). In addition, the nuclei count in experiment [2] is 106%; in experiment [3], 112%. Further, the fluorescence slope in experiment [4] was -0.59 (inactive). In experiment [5], the NADPH fluorescence slope was -3.6e-05 (inactive). Further, the slope in experiment [6] is 0.00736 (inactive).

For the molecule `COc1ccc(Cc2nnc(NC(=O)Cc3cccs3)s2)cc1`, the cell count in experiment [1] turned out to be 674. Further, the inhibition in experiment [1] was -27.6% (inactive); in experiment [3], 14.9% (inactive); in experiment [7], -11% (inactive); in experiment [8] it was 100% (active). Further, the inhibition of aggregation in experiment [2] is 8.6% (inactive). The nuclei count in experiment [2] is 105%; in experiment [3], 101%. Further, in experiment [4], the fluorescence slope was -0.568 (inactive). For the same molecule, the NADPH fluorescence slope in experiment [5] was 2.7e-05 (inactive). In addition, in experiment [6], the slope is 0.0056 (inactive).

Consider `CCn1c(CSc2nc(C)cc(C)n2)nnc1SCC(=O)Nc1ccccc1`, for which the cell count in experiment [1] was 579. Moreover, the inhibition in experiment [1] is 1.9% (inactive); in experiment [3] it was -38.7% (inactive); in experiment [7], -15.1% (inactive); in experiment [8], -10.7% (inactive). The inhibition of aggregation in experiment [2] is -15.5% (inactive). In addition, the nuclei count is 101% in experiment [2] and 142% in experiment [3]. In addition, the fluorescence slope in experiment [4] is -0.436 (inactive). For the same molecule, the NADPH fluorescence slope in experiment [5] is -3.8e-05 (inactive). The slope in experiment [6] was 0.00615 (inactive).

In the case of `Cc1csc(NC(=O)CSc2nnc(Cc3cccn3C)n2-c2ccc(F)cc2)n1`, in experiment [1], the cell count is 688. The inhibition was -3.4% (inactive) in experiment [1], -48.6% (inactive) in experiment [3], -11.3% (inactive) in experiment [7] and 8.94% (inactive) in experiment [8]. For the same molecule, the inhibition of aggregation in experiment [2] is 12.8% (inactive). The results for the nuclei count in experiment [2] and in experiment [3] were 74% and 105%, respectively. In experiment [4], the fluorescence slope is -0.57 (inactive). For the same molecule, the NADPH fluorescence slope in experiment [5] is 2e-05 (inactive). Besides, the slope in experiment [6] was 0.00588 (inactive).

With `CS(=O)(=O)N1CCCC(C(=O)NCc2ccccc2Cl)C1` (centres undefined), the cell count in experiment [1] was found to be 636. Also, the inhibition is -10.2% (inactive) in experiment [1], -124% (inactive) in experiment [3], 3.11% (inactive) in experiment [7] and 8.19% (inactive) in experiment [8]. The inhibition of aggregation in experiment [2] was 20.1% (inactive). Moreover, the nuclei count in experiment [2] came out at 77.4%; in experiment [3], 97.8%. In addition, the fluorescence slope in experiment [4] is -0.59 (inactive). Further, the NADPH fluorescence slope in experiment [5] was -1.1e-05 (inactive). In experiment [6], the slope was 0.00562 (inactive).

As for `O=C(C1CCC(N2C(=O)C3CC=CCC3C2=O)CC1)N1CCCCC1` (centres undefined), the cell count in experiment [1] came out at 257. Further, the inhibition is 22.4% (active) in experiment [1], 23.7% (inactive) in experiment [3], 5.96% (inactive) in experiment [7] and 27.2% (inactive) in experiment [8]. The inhibition of aggregation in experiment [2] is 7.8% (inactive). The figures for the nuclei count in experiment [2] and in experiment [3] were 80.1% and 97.6%, respectively. Further, the fluorescence slope in experiment [4] was -0.356 (inactive). Further, the NADPH fluorescence slope in experiment [5] is -5.2e-05 (inactive). The slope in experiment [6] is 0.00567 (inactive).

Regarding `CCN(CC)C(=O)C1CCCN(Cc2ccc(N(C)C)cc2)C1` (centres undefined), the cell count in experiment [1] came out at 376. For the same molecule, the inhibition is 0% (inactive) in experiment [1], -48.8% (inactive) in experiment [3], 17.9% (inactive) in experiment [7] and 26.8% (inactive) in experiment [8]. In addition, the inhibition of aggregation in experiment [2] is -25.6% (inactive). Moreover, the nuclei count in experiment [2] was found to be 99%; in experiment [3], 124%. Also, in experiment [4], the fluorescence slope is -0.462 (inactive). The NADPH fluorescence slope in experiment [5] is 7.7e-05 (inactive). The slope in experiment [6] is 0.00605 (inactive).

Take `c1ccc(-c2nn3c(Cn4nnc5ccccc54)nnc3s2)nc1`: the cell count in experiment [1] turned out to be 574. Besides, the inhibition is 2.1% (inactive) in experiment [1], 13.7% (inactive) in experiment [3], -11.7% (inactive) in experiment [7] and -3.15% (inactive) in experiment [8]. Further, the inhibition of aggregation in experiment [2] was 3.4% (inactive). The nuclei count in experiment [2] is 103%; in experiment [3], 82.3%. Further, the fluorescence slope in experiment [4] was -0.425 (inactive). Further, the NADPH fluorescence slope in experiment [5] was -2.3e-05 (inactive). The slope in experiment [6] is 0.0044 (inactive).

`Cc1cc(Cl)c(S(=O)(=O)Nc2ccc3c(c2)OCCO3)cc1OCC(N)=O`: the cell count in experiment [1] was 526. The inhibition in experiment [1] was 1.8% (inactive); in experiment [3] it was -79.1% (inactive); in experiment [7], 32.8% (inactive); in experiment [8], 30.7% (inactive). For the same molecule, the inhibition of aggregation in experiment [2] was -7.1% (inactive). The results for the nuclei count in experiment [2] and in experiment [3] were 106% and 113%, respectively. The fluorescence slope in experiment [4] is -0.516 (inactive). Further, the NADPH fluorescence slope in experiment [5] was 1.1e-05 (inactive). Further, the slope in experiment [6] was 0.00485 (inactive).

Consider `COc1ccc(S(=O)(=O)Nc2ccc(F)c(Cl)c2)cc1OC`, for which the cell count in experiment [1] came to 657. The inhibition in experiment [1] is -18.6% (inactive); in experiment [3], 57.8% (inactive); in experiment [7], 12.4% (inactive); in experiment [8] it was 35.2% (inactive). Also, in experiment [2], the inhibition of aggregation was -7.4% (inactive). Moreover, the nuclei count in experiment [2] was 111%; in experiment [3], 63%. Also, the fluorescence slope in experiment [4] is -0.431 (inactive). Besides, the NADPH fluorescence slope in experiment [5] is -2e-05 (inactive). Besides, the slope in experiment [6] was 0.00392 (inactive).

Take `CCc1c(C)c2ccc(OCC(=O)OC)cc2oc1=O`: the cell count in experiment [1] was determined as 342. The inhibition in experiment [1] was 2.2% (inactive); in experiment [3] it was 32.2% (inactive); in experiment [7], 12.5% (inactive); in experiment [8] it was 18.6% (inactive). Moreover, the inhibition of aggregation in experiment [2] was 9.8% (inactive). In addition, the nuclei count turned out to be 78.5% in experiment [2] and 97.7% in experiment [3]. Besides, in experiment [4], the fluorescence slope is -0.165 (inactive). For the same molecule, in experiment [5], the NADPH fluorescence slope was -1.1e-05 (inactive). In experiment [6], the slope was 0.00537 (inactive).

With `O=C(CN1C(=O)CCS(=O)(=O)c2ccccc21)NCc1ccc(F)cc1`, in experiment [1], the cell count is 529. The inhibition was -7.7% (inactive) in experiment [1], -92.3% (inactive) in experiment [3], 15.3% (inactive) in experiment [7] and 8.14% (inactive) in experiment [8]. Moreover, in experiment [2], the inhibition of aggregation was 13.4% (inactive). The nuclei count in experiment [2] is 95.8%; in experiment [3], 124%. In experiment [4], the fluorescence slope was -0.395 (inactive). Also, in experiment [5], the NADPH fluorescence slope was -7.6e-05 (inactive). Moreover, the slope in experiment [6] is 0.00557 (inactive).

For the molecule `Cc1ccc(-n2c(=O)c(C#N)cc3c(=O)n4ccccc4nc32)cc1`, the cell count in experiment [1] turned out to be 338. Further, the inhibition is 3.6% (inactive) in experiment [1], -31% (inactive) in experiment [3], 5.28% (inactive) in experiment [7] and 26.9% (inactive) in experiment [8]. Also, the inhibition of aggregation in experiment [2] was -21.9% (inactive). Further, the nuclei count in experiment [2] came out at 99.9%; in experiment [3], 102%. Moreover, in experiment [4], the fluorescence slope is -0.232 (inactive). In addition, in experiment [5], the NADPH fluorescence slope was 9.6e-06 (inactive). In addition, in experiment [6], the slope is 0.00607 (inactive).
